About 83,000 compounds went through this panel and 20% of them were active in at least one assay; those are over-represented in the sample as a whole.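 In brief: 96-well plates, 48 h treatment, single concentration, percent growth endpoint.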 Unmarked numbers belong to inactive results. Calls of active or inactive are those of the source. The calls were made as follows: active = growth percent below 10; inactive = the rest.

Among the test systems are HCT-15 colon; HT29 colon; SNB-75 CNS; SNB-19 CNS; U251 CNS; PC-3 prostate; SK-MEL-5 melanoma; UACC-62 melanoma; LOX IMVI melanoma; SK-MEL-28 melanoma.
What all share (test): NCI-60 one-dose screen, 48 h (100 = growth as untreated, 0 = no growth, -100 = all killed)
Holding throughout (details): 10 µM unless noted

In the case of `COc1cc(C2CC(c3ccc(C(F)(F)F)cc3)=Nc3c(N)nc(N)nc3N2)ccc1Oc1nc(Nc2ccc(F)cc2)nc(N(C)C)n1` (stereo not given), the growth is 18.5% in the assay on HCT-15 colon; 3.28% (active) in the assay with HT29 colon; 46.6% with SNB-75 CNS; 49.3% in the assay with SNB-19 CNS; 41.4% with U251 CNS; 30.7% in the assay on PC-3 prostate. Besides, the growth was 23.9% with SK-MEL-5 melanoma, 86.3% in the assay on UACC-62 melanoma, -17.6% (active) with LOX IMVI melanoma and 71.5% with SK-MEL-28 melanoma.
On to `O=C1CC(c2ccc(I)cc2)OC2C=Cc3ccccc3C12` (stereo not given), for which the growth in the assay on HCT-15 colon is 94.9%; in the assay with HT29 colon, 90.7%; with SNB-75 CNS, 111%; in the assay with SNB-19 CNS, 101%; in the assay with U251 CNS it was 99.5%; with PC-3 prostate, 101%. Further, the growth in the assay with SK-MEL-5 melanoma is 104%; in the assay on UACC-62 melanoma, 78.9%; with LOX IMVI melanoma, 99.6%; in the assay on SK-MEL-28 melanoma, 116%.
Regarding `O=C(NN1C(=O)/C(=C/C=C/c2ccc([N+](=O)[O-])o2)SC1=S)c1ccncc1`, the growth with HCT-15 colon is -78.9% (active); in the assay with HT29 colon it was -67.2% (active); in the assay with SNB-75 CNS it was -38.6% (active); in the assay with SNB-19 CNS, -96.8% (active); in the assay with U251 CNS, -91.2% (active); in the assay on PC-3 prostate, -63% (active). The growth was -99.5% (active) in the assay with SK-MEL-5 melanoma, -100% (active) in the assay with UACC-62 melanoma, -94% (active) in the assay on LOX IMVI melanoma and -88.9% (active) with SK-MEL-28 melanoma.
Take `COc1c(F)ccc(C(=O)Nc2ccc3nc(NC(=O)C4CCCN(S(=O)(=O)c5ccc(C(C)(C)C)cc5)C4)sc3c2)c1F` (stereo not given): the growth with HCT-15 colon is 63.3%; with HT29 colon, 55.4%; with SNB-75 CNS, 66.4%; with SNB-19 CNS, 78.2%; with U251 CNS, 58.8%; with PC-3 prostate, 45.8%. The growth in the assay with SK-MEL-5 melanoma is 66.5%; in the assay on UACC-62 melanoma, 55.9%; in the assay on LOX IMVI melanoma, 43.9%; with SK-MEL-28 melanoma it was 81.3%.
As for `COc1ccc2[nH]cc(-c3cc4nc(-c5cn(C)c6ncccc56)cc(N)n4n3)c2c1`, the growth in the assay with HCT-15 colon was -25.1% (active); in the assay with HT29 colon, -59.1% (active); in the assay on SNB-75 CNS it was 51.8%; in the assay with SNB-19 CNS it was 26%; in the assay on U251 CNS, -42.4% (active); in the assay with PC-3 prostate, 9.79% (active). In addition, the growth in the assay with SK-MEL-5 melanoma was -56.5% (active); with UACC-62 melanoma it was 85.9%; in the assay on LOX IMVI melanoma, -85.3% (active); in the assay with SK-MEL-28 melanoma, 82.6%.
Take `Clc1ccc(-c2nc3ccc(-c4nnc(SCc5ccccc5)o4)cc3[nH]2)cc1`: the growth was -28.9% (active) with HCT-15 colon; 41.5% with HT29 colon; 40.4% with SNB-75 CNS; 27% in the assay with SNB-19 CNS; -8.55% (active) with U251 CNS; 25.1% in the assay with PC-3 prostate. For the same molecule, the growth is 20.9% in the assay with SK-MEL-5 melanoma, 37.7% in the assay on UACC-62 melanoma, 4.07% (active) with LOX IMVI melanoma and 58.3% with SK-MEL-28 melanoma.
As to `O=C(Cn1c(/C=C/c2ccc([N+](=O)[O-])cc2)nc2ccccc2c1=O)Nc1ccccc1`, the growth in the assay on HCT-15 colon was 85.8%; in the assay with HT29 colon, 45.8%; in the assay on SNB-75 CNS it was 38.5%; in the assay with SNB-19 CNS, 37.2%; with U251 CNS, 69.4%; in the assay on PC-3 prostate, 85.1%. Also, the growth is 82.6% in the assay with SK-MEL-5 melanoma, 69.6% in the assay on UACC-62 melanoma, 58.4% in the assay with LOX IMVI melanoma and 76.1% in the assay on SK-MEL-28 melanoma.
In the case of `O=S(=O)(c1nc(-c2ccc(Br)cc2)oc1-c1ccc(Cl)cc1)N1CCCC(O)C1` (stereo not given), the growth in the assay on HCT-15 colon was 42.6%; with HT29 colon it was 11.2%; with SNB-75 CNS, 94.6%; in the assay on SNB-19 CNS, 62%; in the assay with U251 CNS, 64.8%; in the assay with PC-3 prostate, 28.2%. In addition, the growth in the assay on SK-MEL-5 melanoma is 82.6%; in the assay on UACC-62 melanoma, 53.8%; in the assay on LOX IMVI melanoma it was 4.05% (active); with SK-MEL-28 melanoma, 79.4%.
Take `O=C(N=Nc1c(O)[nH]c2ccc(Br)cc12)c1ccc2nc(-c3ccc(Cl)cc3)[nH]c2c1`: the growth with HCT-15 colon is 58.9%; in the assay on HT29 colon, 10.7%; in the assay on SNB-75 CNS, -18% (active); with SNB-19 CNS it was -27.2% (active); with U251 CNS it was -91.8% (active); in the assay on PC-3 prostate, 10%. The growth in the assay on SK-MEL-5 melanoma is 37.3%; in the assay with UACC-62 melanoma it was -74.8% (active); in the assay on LOX IMVI melanoma, -100% (active); in the assay with SK-MEL-28 melanoma it was -96.3% (active).
Regarding `COC(=O)c1cc(C(C)=O)n2c3ccccc3c3ccccc3c12`, the growth in the assay with HCT-15 colon was 71.3%; in the assay on HT29 colon, 92.6%; in the assay with SNB-75 CNS, -12.2% (active); in the assay on SNB-19 CNS, 42.9%; in the assay on U251 CNS, 80.6%; in the assay with PC-3 prostate, 56.5%. Moreover, the growth in the assay with SK-MEL-5 melanoma is 21.9%; with UACC-62 melanoma it was 67%; in the assay with LOX IMVI melanoma, 64.7%; with SK-MEL-28 melanoma it was 92.4%.
On to `CCc1ccc(SC2c3cc(OC)ccc3Oc3nc(N)c(C#N)c(N)c32)cc1` (stereo not given), for which the growth with HCT-15 colon is -45% (active); with HT29 colon it was -60.5% (active); with SNB-75 CNS, -21.3% (active); in the assay on SNB-19 CNS, 0.536% (active); with U251 CNS, -13.4% (active); with PC-3 prostate it was 3.3% (active). The growth in the assay on SK-MEL-5 melanoma was -95.9% (active); in the assay on UACC-62 melanoma it was -80.7% (active); in the assay with LOX IMVI melanoma, -62.2% (active); in the assay with SK-MEL-28 melanoma, 0.874% (active).
Consider `COc1ccc(-c2cc(-c3cc(OC)c(OC)c(OC)c3)[nH]c(=O)c2C#N)cc1`, for which the growth with HCT-15 colon was 81%; with HT29 colon it was 103%; in the assay with SNB-75 CNS, -22.4% (active); in the assay on SNB-19 CNS it was 8.18% (active); with U251 CNS, 42.2%; in the assay on PC-3 prostate, 70.9%. For the same molecule, the growth is 64.9% in the assay with SK-MEL-5 melanoma, 59.3% with UACC-62 melanoma, 40.2% in the assay on LOX IMVI melanoma and 51.9% in the assay on SK-MEL-28 melanoma.
Consider `COc1cc(-c2ccc3ncnc(N4CCc5ccc(Cl)cc54)c3c2)cnc1Cl`, for which the growth was 24% in the assay on HCT-15 colon; 15.1% with HT29 colon; -2.67% (active) in the assay with SNB-75 CNS; 35% in the assay with SNB-19 CNS; 45.6% with U251 CNS; 14.5% with PC-3 prostate. Besides, the growth in the assay on SK-MEL-5 melanoma is -1.72% (active); in the assay with UACC-62 melanoma, 10%; in the assay on LOX IMVI melanoma it was 11.7%; in the assay on SK-MEL-28 melanoma, 23.8%.
On to `CCCCCCCCc1ccc(C(=O)Nc2ccc(C)cc2C(=O)O)cc1`, for which the growth is 53.2% with HCT-15 colon; 109% in the assay with HT29 colon; 106% with SNB-75 CNS; 67.5% with SNB-19 CNS; 75.4% in the assay on U251 CNS; 66.6% with PC-3 prostate. Further, the growth in the assay on SK-MEL-5 melanoma is 87.1%; in the assay with UACC-62 melanoma it was 87.8%; with LOX IMVI melanoma it was 89.9%; in the assay on SK-MEL-28 melanoma, 108%.
